CRFR2-BP antag: antagonists of CRF-BP/CRF-R2 complex, primary screen, cell-based, HEK293, calcium dye fluorescence, uHTS; CRF-induced calcium fluorescence; inhibition, % at 11.8 µM; actives 0.59% (n = 350,000);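 active = inhibition of the ligand-induced calcium signal above about 50% at the single tested concentration, limit read from the data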
CRFBP-R2 agonist: agonists of CRF-BP/CRF-R2 complex, primary screen, cell-based, HEK293, calcium dye fluorescence, uHTS; activation, % at 13.2 µM; calcium dye fluorescence (FLIPR); percent of saturating CRF peptide response; CRF-binding protein / CRF receptor 2 complex (human); actives 0.46% (n = 350,000);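 active = activation of at least 50%, plus an integration ratio under a set limit after plate pattern correction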
ANO1 activ: TMEM16A chloride channel activators or potentiators, primary screen, cell-based, HTS. HEK293 TMEM16A/YFP-H148Q/I152L, iodide quench fluorescence; active compounds read low. Anoctamin-1 (Mus musculus), Q8BHY3. B-score at 10 µM. actives 0.3% (n = 340,000);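 active = fluorescence-ratio B-score plate-corrected deviation score at least 3 library SD below zero, with starting fluorescence score within 5 deviations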;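 also: channel opened by trigger with iodide after compound preincubation; score built on the fluorescence ratio of max minus min over baseline; more negative score means more quench and so TMEM16A activation or potentiation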
Target sequence (Q8BHY3 whole entry, looked up): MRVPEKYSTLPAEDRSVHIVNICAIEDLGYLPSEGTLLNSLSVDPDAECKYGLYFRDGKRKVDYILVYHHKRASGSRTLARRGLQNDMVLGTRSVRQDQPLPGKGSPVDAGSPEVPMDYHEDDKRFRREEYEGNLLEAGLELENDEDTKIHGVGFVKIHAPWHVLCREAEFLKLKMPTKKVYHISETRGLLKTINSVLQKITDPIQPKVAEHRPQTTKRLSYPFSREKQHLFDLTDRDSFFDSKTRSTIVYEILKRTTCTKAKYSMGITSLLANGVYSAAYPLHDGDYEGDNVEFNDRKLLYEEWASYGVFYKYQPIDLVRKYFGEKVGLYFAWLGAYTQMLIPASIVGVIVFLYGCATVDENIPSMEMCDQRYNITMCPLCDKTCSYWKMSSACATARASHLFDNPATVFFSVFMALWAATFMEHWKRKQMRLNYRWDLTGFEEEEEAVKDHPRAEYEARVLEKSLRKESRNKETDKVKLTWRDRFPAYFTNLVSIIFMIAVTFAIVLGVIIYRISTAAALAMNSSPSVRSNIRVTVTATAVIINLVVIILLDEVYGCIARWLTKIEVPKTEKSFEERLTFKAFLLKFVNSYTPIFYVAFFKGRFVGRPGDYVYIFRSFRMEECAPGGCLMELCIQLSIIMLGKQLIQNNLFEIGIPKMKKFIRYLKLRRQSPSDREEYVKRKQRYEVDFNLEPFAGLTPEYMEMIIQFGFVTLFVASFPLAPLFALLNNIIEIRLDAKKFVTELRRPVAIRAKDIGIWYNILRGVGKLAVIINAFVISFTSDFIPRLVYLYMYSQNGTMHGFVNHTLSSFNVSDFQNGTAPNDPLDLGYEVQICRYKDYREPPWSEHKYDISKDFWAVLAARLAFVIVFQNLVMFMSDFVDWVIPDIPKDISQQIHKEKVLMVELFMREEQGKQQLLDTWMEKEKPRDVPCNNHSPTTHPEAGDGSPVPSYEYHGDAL
MPTP inh: mitochondrial permeability transition pore inhibitors, primary screen, biochemical, isolated mouse mitochondria, absorbance | Ca2+ swelling absorbance, 30 min | inhibition, % at 10 µM | actives 1.4% (n = 360,000) | AID 602449, 2012;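 active = inhibition of 50% or more, scaled per plate between neutral and stimulator controls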
ANO1 block: TMEM16A chloride channel inhibitors, primary screen, cell-based, HTS | HEK293 TMEM16A/YFP iodide influx fluorescence, ionomycin | normalized B-score (activity score, 25-100; higher = stronger inhibition) at 10 µM | actives 1.2% (n = 310,000) | AID 588511, 2011;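 active = ratio plate-corrected score three or more library SD toward inhibition, starting fluorescence score within five deviations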;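 also: score derived from kinetic fluorescence span divided by baseline fluorescence per well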
NR3A LBD binder: binders of NR3A ligand-binding domain, primary screen, biophysical, differential scanning fluorimetry, uHTS; actives 2.5% (n = 340,000); Glutamate receptor ionotropic, NMDA 3A (GRIN3A) ligand-binding domain; NR3A LBD differential scanning fluorimetry, Tm shift; 0% = protein alone, 100% = glycine-bound protein; Tm shift relative to glycine control, % at 25 µM; AID 1259313, 2017;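 active = melting temperature shift of at least 10% of the positive control shift, at one fixed dose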
Of the large screens only hits and unclear results are named; the others gave an inactive call. An excerpt weighted towards active compounds, which were near 5.1% of everything screened.

CCCc1c(C(=O)Nc2ccc(F)cc2C)cnn1-c1ccccc1	none
COc1cccc(NC(=O)COC(=O)c2ccccc2C(=O)N2CCN(c3ccccc3)CC2)c1	CRFR2-BP antag 68.6
c1ccc2c3c([nH]c2c1)C1(CCCCC1)NCC3	none
CC(C)/C=C1\CC/C(=C\c2ccc(N(C)C)cc2)C1=O	CRFBP-R2 agonist 166
CC(C)(C)OC(=O)NCCCCCc1nnc(SCc2c(F)cccc2Cl)o1	ANO1 block 100
O=C(C/C=N\OCc1ccc([N+](=O)[O-])cc1)Nc1ccc(Br)cc1	CRFR2-BP antag 84
O=C(N/N=C/c1ccccn1)c1cc(-c2ccc(Br)s2)[nH]n1	none
COc1cccc(N/C=C/C(=O)c2ccc(Br)cc2)c1	none
CCN(CC)Cc1c(C(=O)N/N=C/c2cccnc2)nnn1-c1nonc1N	none
CCCN=C1N(CC)C[C@@H]2[C@@H]3C(=O)N(Cc4ccccc4)C(=O)[C@@H]3[C@](Cc3ccccc3)(C(=O)OC)N12	NR3A LBD binder 13 (no result: ANO1 block)
CC1=C(C)C(C)=C(C#N)C(=C(C#N)C#N)N1	none
CCCCC#Cc1cncc(C(=O)NN)c1	none
Cc1sc2ncnc(NCc3ccco3)c2c1C	none
COc1cccc(/C=N/Nc2c(Cl)cncc2Cl)c1O	NR3A LBD binder 35
COc1ccc(C(=O)/C=C/Nc2cccc(O)c2)cc1	NR3A LBD binder 18.8
Cc1[nH]c2ccccc2c1C(=O)CN1CCCCC1C (stereo not drawn)	CRFBP-R2 agonist 74
COc1ccc(N2CCN(C(=O)COC(=O)c3oc4ccccc4c3C)CC2)cc1	none (no result: ANO1 block)
CCOC(=O)c1c(NC(=O)COC(=O)c2ccc([N+](=O)[O-])cc2)sc(C(=O)N(C)C)c1C	none
NS(=O)(=O)c1ccc(CCNc2ccccc2[N+](=O)[O-])cc1	none
Cc1nnsc1S(=O)(=O)c1ccccc1	none
COc1ccc(C(=O)Nc2cccc(C)c2)cc1	NR3A LBD binder 17
COc1cc(-c2nnc3n2CCCCC3)cc(OC)c1OC	none
Nc1c2c(nc3ccc(Br)cc13)N(c1ccccc1)CC2	NR3A LBD binder 10.1
O=C(NC1CCN(C(=O)c2cccc([N+](=O)[O-])c2)CC1)c1ccccc1	none
COc1ccc(CCNC(=O)/C(C#N)=C/c2ccc(OCC(=O)NCC3CCCO3)cc2)cc1OC (stereo not drawn)	NR3A LBD binder 14
COc1cc2oc3ccccc3c2cc1N(CC(=O)N(C)C)S(=O)(=O)c1ccccc1	none

Bioassay records: PubChem BioAssay, several laboratories
